This note sets out measurements from PubChem BioAssay.

Each structure is given as a SMILES string.

System in the first assay: not listed separately
The assay is described as follows: compounds binding Alexa647 anti-His antibody – biochemical, small-molecule microarray, 635 nm fluorescence, artefact control for SMM control protein annotation, primary screen (AID 1128).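 Further: score merges feature fluorescence with signal-to-noise for each printed compound spot.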 The settings on record: higher = more signal.
On to `CO[C@@H]1C=CCC(=O)N2CCC[C@H]2C(=O)OC[C@@H](C)C(=O)OC[C@H]1C`, for which the composite z-score came out at 0.21. Compound `COC(=O)CC=C[C@@H](C)[C@H](OCc1cccc(-c2ccccc2)c1)C1CCCCC1` had a composite z-score of -0.791. The compound `O=C1C2=CC[C@H]3C(=O)N(c4cccc(Oc5ccccc5)c4)C(=O)[C@H]3[C@H]2[C@H](O)[C@@H]2O[C@H]12` showed a composite z-score of 0.703.

`COC(=O)CC=C[C@@H](C)[C@@H](C=NO[C@@H](C)c1cc(-c2c(C)cc(C)cc2C)no1)NS(=O)(=O)c1ccc(C)cc1` came in with a composite z-score of -1.02.

`CCOC(=O)[C@H](CC(C)C)NC(=O)CCC1CC(OC(=O)NCCc2ccc(F)cc2)CC2(CCCC(COC(=O)NCC3CCCCC3)O2)O1` (stereo partly specified) came in with a composite z-score of 0.183.

A further assay has as its system Human papillomavirus type 1a E7 protein (residues 1-88). Description: HPV1a E7 small-molecule binders, primary screen, biochemical, small-molecule microarray, residues 1-88, 635 nm (AID 1129). The note with it: small-molecule microarray binding, fluorescence 635 nm; higher = more signal.
Take `CCOC(=O)C1=NO[C@@]2(C=C(Br)C3(OCCCO3)[C@H]3O[C@H]32)C1`: the composite z-score is 0.228. The same measure, in the same setting: the figure for `C#CCCCON=C1C[C@@H](O)[C@@H](O)[C@@H]2[C@@H]3C(=O)N(C(C)(C)C)C(=O)[C@@H]3CC[C@H]12` is -0.204; for `CO[C@@H]1COC(=O)[C@@H](C)COC(=O)[C@@H](C)NC(=O)CC=C[C@@H]1C` it is -0.727; for `COC(=O)CC=C[C@@H](C)[C@@H](C=NO[C@H](C)c1cn([C@H](CO)Cc2ccccc2)nn1)NS(=O)(=O)c1ccc(C)cc1` it is 0.611. Turning to `O=C(C=Cc1ccc2c(c1)OCO2)c1ccc(F)cc1`, the composite z-score was -0.575. Same read-out and setting: the same measure for `CCOC(=O)[C@H](CC(C)C)NC(=O)CCC1CC(OC(=O)NCc2cccc3ccccc23)CC2(CCCC(COC(=O)NCCOC)O2)O1` (stereo partly specified): 1.19.

Turning to `C[C@@H]1C=CCC(=O)OC[C@H]2O[C@@H](C=C[C@@H]2O)[C@H](C)C=CCC(=O)OC1`, the composite z-score was -0.813. Still for that read-out and setting: the same measure for `CCOC(=O)[C@H](CC(C)C)NC(=O)CCC1CC(OC(=O)NCc2cccc3ccccc23)CC2(CCCC(COC(=O)NCCCN3CCCC3=O)O2)O1` (stereo partly specified): 1.06. The compound `CSCC[C@@H]1NC(=O)CC=C[C@@H](C)COC(=O)[C@@H](C)COC1=O` returned a composite z-score of -1.81. `COc1ccc(O[C@H]2C=C[C@@H](c3ccccc3)O[C@@H]2CON=C(C)CCN2CCc3nc(-c4ccccc4)c(-c4ccccc4)cc3C2)cc1`: the composite z-score was -0.536. Same read-out and setting: the figure for `C=COC[C@@H]1CN2[C@@H](CC[C@@H](C)[C@@H]2c2ccc(Br)cc2)C(=O)O1` is 0.151. The compound `COC(=O)CC=C[C@@H](C)[C@@H](C=NOCC[C@@H]1C=C[C@H](OC(C)=O)[C@@H](COC(C)=O)O1)NS(=O)(=O)c1ccc(C)cc1` yielded a composite z-score of -0.185. Still for that read-out and setting: the same measure for `CCc1cc2c(nc1CC)CCN(CCC(C)=NOC[C@H]1O[C@H](c3ccccc3)C=C[C@@H]1Oc1ccc(OC)cc1)C2`: -0.121; for `CC(C)CON=C1C[C@@H](O)[C@@H](O)[C@@H]2[C@@H]3C(=O)N(C4CCCCC4)C(=O)[C@@H]3CC[C@@H]12`: -0.586. Regarding `CCN1C(=O)[C@H]2[C@H]3[C@H](O)[C@H](O)CC(=O)[C@@H]3CC[C@H]2C1=O`, the composite z-score was 0.899. Consider `COC(=O)C1=C(C)N(Cc2ccccc2)[C@]23O[C@](C(=O)OC)(C(=O)N2[C@@H]1c1ccccc1)C(C(=O)OC)=C3C(=O)OC`, for which the composite z-score was 0.653. Same read-out and setting: the figure for `CC(C)=NO[C@H](C)c1cn([C@H](CO)Cc2ccccc2)nn1` is 0.464; for `CON=Cc1ccc(C(=O)N2[C@H](c3ccc(C)cc3)[C@@H](C)CC[C@H]2C(=O)OC)cc1` it is 0.73; for `CCN1C(=O)[C@@H]2[C@H]3C(=CC[C@@H]2C1=O)C1(OCCCO1)[C@H]1O[C@H]1[C@H]3O` it is 1.04.

Consider `O=C(NN=C1C[C@@H](O)[C@@H](O)[C@@H]2[C@@H]3C(=O)N(C[C@@H]4CCCO4)C(=O)[C@@H]3CC[C@@H]12)OCc1ccccc1`, for which the composite z-score was -0.645. The same measure, in the same setting: the same measure for `CC(CCN1CCc2nc(-c3ccccc3)c(-c3ccccc3)cc2C1)=NOC[C@@H](O)COCc1ccco1`: 0.697; for `O=C1[C@H]2[C@H]3[C@H](O)[C@H](O)CC(=NO[C@@H]4O[C@H](CO)[C@@H](O)[C@H](O)[C@H]4O)[C@H]3CC[C@H]2C(=O)N1c1cccc(Oc2ccccc2)c1`: 0.394.

Compound `O=C1C[C@@H](O)[C@@H](O)[C@@H]2[C@@H]3C(=O)N(Cc4ccc5c(c4)OCO5)C(=O)[C@@H]3CC[C@H]12` displayed a composite z-score of 0.923. `COC(=O)[C@@H]1CC[C@@H](C)[C@H](c2ccc(Br)cc2)N1`: the composite z-score is 0.0613. The compound `CCOC(=O)[C@H](CC(C)C)NC(=O)CCC1CC(OC(=O)NCCc2ccc(F)cc2)CC2(CCCC(COC(=O)NCC(c3ccccc3)c3ccccc3)O2)O1` (stereo partly specified) registered a composite z-score of 0.749. The same measure, in the same setting: the same measure for `COC(=O)[C@H](C)NC(=O)CCC1CC(OC(=O)NCc2ccc3c(c2)OCO3)CC2(CCCC(COC(=O)NCc3cccc(C(F)(F)F)c3)O2)O1` (stereo partly specified): 0.741.
